PubChem BioAssay
Calls of active or inactive are those of the source.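 Rule for the calls: active = calcium signal rise more than 3 SD above the low-dose agonist control mean, in both duplicate plates and the primary screen; inactive = the rest.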

Test: calcium flux enhancement in mu-opioid HEK293 cells, confirmation, counter-screen for TRPC4 allosteric potentiator project, cell-based, HEK293 mu-opioid receptor line (AID 449724);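 note: HEK293 cells carrying mu-opioid receptor only with no TRPC4 channel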
Settings: Fluo-4 calcium flux, at 10 µM, compound added before EC20 DAMGO stimulus

Q: With Cc1ccccc1Cn1c(=N)n(CC(O)c2ccco2)c2ccccc21 (centres undefined) as the compound, how does the outcome read?
A: The outcome was “inactive”.

Q: Which outcome does the source give for CN1CCN(c2ccc(NC(=O)c3ccc(-c4ccc(Cl)cc4)o3)cc2)CC1 here?
A: The outcome was “inactive”.

Q: With COc1cc(C(F)(F)F)nc2c(Br)c(C(C)(C)C)nn12 as the compound, how does the outcome read?
A: Its outcome is “inactive”.

Q: Which outcome does the source give for Clc1cccc(C[n+]2cc(-c3ccccc3)n3c2CCC3)c1 here?
A: The outcome was “inactive”.

Q: Which outcome does the source give for COC(=O)c1ccc(CSc2nc3ccccc3c(=O)n2CC(C)C)o1 here?
A: Its outcome is “inactive”.

Q: With CN(C)c1ccc(NC(=O)CN2C3CCCC2CC(NC(=O)c2ccccc2)C3)cc1 (centres undefined) as the compound, how does the outcome read?
A: The outcome was “inactive”.

Q: Which outcome does the source give for Cc1ccn2c(CNCCCn3cccn3)c(C(=O)N3CCCCCC3)nc2c1 here?
A: The outcome was “inactive”.

Q: Which outcome does the source give for O=C(O)c1ccc(N/N=C/c2ccc(-c3cccc(Cl)c3)o2)cc1 here?
A: Its outcome is “inactive”.

Q: For NS(=O)(=O)c1ccc(CCNCc2ccccc2OCc2ccc(Cl)cc2)cc1, which outcome is on record?
A: The outcome was “inactive”.

Q: Which outcome does the source give for CCCCn1c(NCCO)nc2ccccc21 here?
A: Its outcome is “inactive”.

Q: With CCCOc1ccc(-c2nc(SCc3ccccc3)[nH]c(=O)c2C#N)cc1OC as the compound, how does the outcome read?
A: The outcome was “inactive”.

Q: For NC(=O)c1nsc(C(=O)N(Cc2ccccc2Cl)C(C(=O)NCC2CCCO2)c2ccc(O)cc2)c1N (centres undefined), which outcome is on record?
A: Its outcome is “inactive”.

Q: With N#Cc1cccc2c1-c1ccccc1/C2=N/NC(N)=O as the compound, how does the outcome read?
A: Its outcome is “inactive”.

Q: With CCCn1c(NC(=O)c2ccc(Cl)c(S(=O)(=O)N3CCCC3)c2)nc2ccccc21 as the compound, how does the outcome read?
A: Its outcome is “inactive”.

Q: Which outcome does the source give for CCOC(=O)C(C)Sc1nc2c(c(=O)[nH]c(=O)n2C)n1Cc1ccc(Cl)cc1 (centres undefined) here?
A: The outcome was “inactive”.

Q: With OCCNc1nc2ccccc2n1CCN1CCCCC1 as the compound, how does the outcome read?
A: The outcome was “inactive”.

Q: With Cc1cc(N2CCC(C)CC2)nc2cccc(O)c12 as the compound, how does the outcome read?
A: Its outcome is “inactive”.

Q: Which outcome does the source give for CCCN1C2=NCCN2c2cc(C)c(C)cc21 here?
A: The outcome was “inactive”.

Q: With COc1ccc(C2NC(C(=O)O)Cc3c2[nH]c2ccccc32)cc1CN1CCN(c2ccc(F)cc2)CC1 (centres undefined) as the compound, how does the outcome read?
A: The outcome was “inactive”.

Q: Which outcome does the source give for COc1cc(CNC2CCCC2)cc(Cl)c1OCc1ccc(F)cc1 here?
A: The outcome was “inactive”.

Q: With CC1CCN(C(C)C(=O)Nc2ccccc2-c2ccccc2)CC1 (centres undefined) as the compound, how does the outcome read?
A: Its outcome is “inactive”.

Q: With COc1cccc(C(=O)C2CCCN(Cc3cccn3-c3ccccn3)C2)c1 (centres undefined) as the compound, how does the outcome read?
A: Its outcome is “inactive”.

Q: Which outcome does the source give for N=c1c2c(n(Cc3ccccc3)c3c1CCC3)CCC2 here?
A: Its outcome is “inactive”.

Q: With OCC1(CCCc2ccccc2)CCN(Cc2cc(F)ccc2F)CC1 as the compound, how does the outcome read?
A: Its outcome is “inactive”.

Q: Which outcome does the source give for N#Cc1c(NC(=O)C2CC(Cl)=CCC2C(=O)O)sc2c1CCCCC2 (centres undefined) here?
A: Its outcome is “inactive”.

Q: For c1ccc2[nH]c(CCCCc3nc4ccccc4[nH]3)nc2c1, which outcome is on record?
A: The outcome was “inactive”.

Q: For CN(C)CCN1C(=O)C2C(C(=O)Nc3cc(Cl)cc(Cl)c3)C3C=CC2(O3)C1C(=O)NC1CCCCC1 (centres undefined), which outcome is on record?
A: The outcome was “inactive”.

Q: Which outcome does the source give for CCc1cccc(OCC(=O)Nc2ccc(C(=O)O)cc2NC(=O)COc2cccc(CC)c2)c1 here?
A: Its outcome is “inactive”.

Q: With CCc1ccc2nc(N=C(N)N)nc(C)c2c1 as the compound, how does the outcome read?
A: Its outcome is “inactive”.

Q: With C=CCOc1ccc(Br)cc1CNC(C)(C)CO as the compound, how does the outcome read?
A: Its outcome is “inactive”.

Q: For O=c1c2ccccc2[nH]c(=S)n1CCN1CCN(Cc2ccccc2)CC1, which outcome is on record?
A: The outcome was “inactive”.

Q: With CN(CC(=O)NC1CCCc2ccccc21)C1CCCCC1 (centres undefined) as the compound, how does the outcome read?
A: Its outcome is “inactive”.

Q: With Cc1cc(C(=O)N/N=C\c2cc(C(C)(C)C)ccc2O)n[nH]1 as the compound, how does the outcome read?
A: The outcome was “inactive”.

Q: For CC1(C)CC2CC(C)(CN2C(=O)c2cc(-c3ccc(O)cc3)on2)C1 (centres undefined), which outcome is on record?
A: Its outcome is “inactive”.

Q: For OCC1(Cc2ccccc2)CCCN(Cc2cnn(-c3ccccc3)c2)C1 (centres undefined), which outcome is on record?
A: Its outcome is “inactive”.

Q: Which outcome does the source give for CCOc1ccccc1CN1CCC(n2nccc2NC(=O)CCc2ccccc2)CC1 here?
A: Its outcome is “inactive”.

Q: Which outcome does the source give for CCCOc1cccc(C(=O)NCCNC(=O)c2ccco2)c1 here?
A: The outcome was “inactive”.

Q: With Brc1ccc(CN2C3=NCCCN3c3ccccc32)cc1 as the compound, how does the outcome read?
A: The outcome was “inactive”.

Q: For Cc1[nH]n(C)c(=O)c1C(=O)c1c(-c2c(Cl)cccc2Cl)noc1C, which outcome is on record?
A: Its outcome is “inactive”.
